Source: PubChem
Rows were chosen to be rich in hits. Some 3.4% of all compounds tested hit in one or more screens of this group.
FLuc inh: qHTS Assay for Inhibitors of Firefly Luciferase | Potency, µM (doses to about 57.1 µM), actives largely listed as inhibitors | hit rate 2.2% among 72,000 | purified firefly luciferase, luminescence, 8 min | Luciferin 4-monooxygenase (Photinus pyralis), P08659; active = well fitted inhibition curve with a large enough effect; inconclusive = small, poorly fitted or top-dose-only effect; also: nearly all actives have a fitted effect of over 40% in size
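Luminescence read-out after 8 min at room temperature; enzyme reaction used luciferin plus 10 uM ATP (linear range) in imidazole buffer pH 7.2 with KCl, MgCl2, Tween 20 and BSA. Each sample was run as a titration.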
PK Bst: Pyruvate Kinase; hit rate 1.2% among 51,000; purified pyruvate kinase, luminescence ATP production; ribose 5-phosphate activator present at AC10; Potency, µM; in the data active = potency below about 11 µM; inconclusive = mostly about 12 µM to 25 µM;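 the screen sought inhibitors and activators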
GBA activity: Glucocerebrosidase. purified enzyme, resorufin glucoside fluorescence (screen aimed at inhibitors), 20 min. Potency, µM. hit rate 1.1% among 48,000; in the data active = potency below about 15 µM; inconclusive = mostly about 16 µM to 33 µM;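 also: the screen sought inhibitors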
Target sequence (P04062 whole entry, looked up): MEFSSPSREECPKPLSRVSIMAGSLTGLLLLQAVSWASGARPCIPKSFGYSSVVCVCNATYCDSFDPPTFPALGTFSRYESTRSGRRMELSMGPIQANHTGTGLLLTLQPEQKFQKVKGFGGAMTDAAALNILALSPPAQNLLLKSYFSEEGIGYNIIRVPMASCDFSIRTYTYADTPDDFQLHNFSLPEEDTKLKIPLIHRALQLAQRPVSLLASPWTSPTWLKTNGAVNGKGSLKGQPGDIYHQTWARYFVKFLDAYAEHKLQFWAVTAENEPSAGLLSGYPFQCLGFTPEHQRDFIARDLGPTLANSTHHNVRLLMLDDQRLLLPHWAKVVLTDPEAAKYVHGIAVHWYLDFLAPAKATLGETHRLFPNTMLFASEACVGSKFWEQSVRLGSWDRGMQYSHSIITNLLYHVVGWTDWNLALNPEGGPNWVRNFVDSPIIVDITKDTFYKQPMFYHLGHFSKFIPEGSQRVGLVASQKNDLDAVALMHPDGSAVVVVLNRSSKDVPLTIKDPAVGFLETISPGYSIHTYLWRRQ
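Compounds titrated against 0.2 nM normal enzyme, 30 uM resorufin beta-D-glucopyranoside substrate, citrate/phosphate buffer with taurocholate and tween-20, pH 5.9. Reaction ran 20 min at room temperature; fluorescence (Ex 548/Em 600) gave AC50.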
A number is an active result; n = inactive; u = inconclusive; x = no result given; [ ] = remark or other dose.

SMILES | FLuc inh | PK Bst | GBA activity
Clc1ccc(OCc2nc(-c3ccncc3)no2)c(Cl)c1 | 16µM | n | n
CN(CC(=O)O)Cc1c(O)c(Cl)cc(Cl)c1Cl | n[11.4 µM] | x | x
COc1ccc(-c2nc3cnc(OC)nc3n(C3CC3)c2=O)cc1 | n[11.4 µM] | x | x
CCC(=O)Nc1cccc(-c2cn3ccsc3n2)c1 | u | n | n
COCC(=O)N1CCC2(CC1)CN(c1ccc(-c3ccccc3)cc1)C2 | n[11.4 µM] | x | x
Cc1c(N=Cc2nc3ccccc3[nH]2)c(=O)n(-c2ccccc2)n1C | 16µM | x | n
Clc1ccc2[nH]c3c(c2c1)CCc1cn[nH]c1-3 | n | x | x
CCCCC(=O)Nc1ccc2c(c1)nc1n2CCSC1 | u | x | n
COc1cccc(OCC(O)CN(CCO)Cc2ccccc2)c1 (stereo not drawn) | n | n | 13
COCCn1c(=O)c(CCc2ccccc2)nc2cnc(N3CCN(C)CC3)nc21 | n[11.4 µM] | x | x
CSC(=NC1CCCCC1)NS(=O)(=O)c1ccccc1 | n | n | u
COc1ncc2nc(-c3cn(C)c4ccccc34)c(=O)n(C[C@H]3CCCO3)c2n1 | n[11.4 µM] | x | x
CCn1c2ccccc2c2cc(NC(=O)N3CCOCC3)ccc21 | n | x | n
CN(C)C[C@@H](O)c1ccc(Cl)c2ccccc12 | n[11.4 µM] | x | x
O=C(/C=C/Nc1cccc(O)c1)c1ccccc1 | 2µM | x | x
Cc1ccc(-n2nc(-c3ccc(N)cc3)cc2N)cc1 | n | x | x
Cc1cc(C)c2c(=O)n(CC(=O)N3CCC(Cc4ccccc4)CC3)sc2n1 | n | x | x
O=C(O)C[C@@H]1CCCc2ccccc2[C@H]1O | n | x | x
O=C(c1csnn1)N1CCC2(CCCN(c3ncccn3)C2)CC1 | n[11.4 µM] | x | x
CN(C)c1oc(-c2ccc(OCc3ccc(Cl)cc3)cc2)nc1C#N | n | 0.247 | n
CCOC(=O)N1CCN(C(=O)Nc2ccc(Cl)cc2)CC1 | n | n | n
Cc1ccc(-c2cc(C(=O)N3CCCC3)no2)cc1 | 4µM | 7.9 | n
CC(=O)NC12CC3CC(C1)CC(C(=O)OCC(=O)c1ccc4c(c1)OCCO4)(C3)C2 | 4µM | 4.3 | n
COc1ccc2c(=O)c(-c3nc(C)cs3)coc2c1 | 2µM | 4.15 | x
CC(C)[C@@H](C(=O)O)N1C(=O)c2ccccc2C1=O | n[11.4 µM] | x | x
SMILES | FLuc inh | PK Bst | GBA activity
NCCCc1ccc2oc3ccccc3c2c1 | n[11.4 µM] | x | x
O=C(NCCOc1ccccc1)c1ccc2c(c1)OCO2 | 6.31µM | 8.06 | n
O[C@@H](COc1ccc(Cl)cc1Cl)CN1CCCC1 | n[11.4 µM] | x | x
O=C(O)c1cc(NS(=O)(=O)c2cccc3ccccc23)ccc1O | n | 3.32 | n
Cc1noc(C)c1-c1nccc(Nc2ccc(F)cc2)n1 | n[2.29 µM] | x | x
CSc1ccc(CNc2ccccn2)cc1 | 16µM | x | x
Cc1ccc(S(=O)(=O)N2CCOCC2)cc1C(=O)Nc1ccc(-c2cn3ccsc3n2)cc1 | n | x | x
C[C@](N)(C(=O)O)c1ccc(-c2nn[nH]n2)cc1 | n | x | x
Cc1cc(C(=O)Nc2sc3c(c2C#N)CCC(C)C3)no1 (stereo not drawn) | n | n | n
CC(=O)Nc1ccc2nc(-c3ccccn3)[nH]c2c1 | 12.6µM | u | n
COc1ccc(C(=O)c2ccccc2O)c(O)c1 | n | x | x
Cc1cccc(-n2c(O)c(C=Nc3ccc4c(c3)OCO4)c3ccccc3c2=O)n1 | n | n | n
CCOc1cc(C)nc(N2CCCC(C(=O)NCc3ccccc3F)C2)n1 (stereo not drawn) | n | n | n
O=C(Oc1cccc2cccnc12)c1ccc(Br)o1 | n | n | n
CC(=O)NCCNc1nc(-c2cccnc2)nc2ccccc12 | n[2.29 µM] | x | x
Cn1c(=O)[nH]c(=O)c2c1nc(N1CCCCC1)n2CC(O)CN1CCCCC1 (stereo not drawn) | n | n | n
O=C(Cn1nnc(-c2ccccc2F)n1)Nc1ccc(S(=O)(=O)NC2CCCC2)cc1 | n | n | 6.9
O=C(Nc1ccc(-c2nc3cccnc3s2)cc1)c1ccco1 | 3.2µM | x | x
CC(=O)Nc1ccc2nc(C3CCCCC3)[nH]c2c1 | n | n | n
CC(C)(C)C(=O)c1sc(Nc2ccccc2)nc1N | 13µM | u | n
CCOc1ccc(-c2cc(CCCC(=O)NCCCOC)no2)cc1 | 15.8µM | x | n
O=c1oc(-c2ccco2)nc2ccccc12 | n | x | x
O=C1C(Cl)=C(Sc2nnc3c4ccccc4c4ccccc4c3n2)C(=O)c2ccccc21 | n[11.4 µM] | x | x
Cc1ccc(-c2nc3nc4ccccc4nc3n2Cc2ccco2)cc1 | 10µM | n | n
O=c1c(-c2ccc(F)cc2)nc2cncnc2n1Cc1ccccc1 | n[11.4 µM] | x | x
SMILES | FLuc inh | PK Bst | GBA activity
O=C(Nc1ccc(F)cc1)C1CCCCC1 | n | n | n
CN1CCC2(CC1)CCN(C(=O)c1cc(C(F)(F)F)cc(C(F)(F)F)c1)CC2 | n[11.4 µM] | x | x
CCOC(=O)c1ccc2c(c1)nc(SCC(=O)N1CCCCC1)n2CC | n | n | n
Cc1ccc(S(=O)(=O)N[C@H]2COC(=O)C/C=C\[C@@H](C)COC(=O)C/C=C\[C@@H]2C)cc1 | n[11.4 µM] | x | x
COC(=O)c1ccc(-c2nc3ccc(C)cc3o2)cc1 | u | 3.3 | n
Cc1cc([C@](C)(N)C(=O)O)ccc1P(=O)(O)O | 25µM | x | x
COc1ccc(N2CCN(C(=O)COc3ccc4ccccc4c3)CC2)cc1 | n | n | n
CCCN(CCC)c1ncnc2c1cnn2-c1ccc(OC)cc1 | 15.8µM | u | n
O=C(Nc1cccnc1)Nc1ccc2c(c1)OCO2 | 15.8µM | x | u
Cc1noc(C(=O)Nc2ccc3c(c2)OCO3)c1Cl | 12.6µM | x | x
CNc1ncnc2c1ncn2[C@H]1C[C@@H](OP(=O)(O)O)[C@H](COP(=O)(O)O)O1 | n | x | x
COc1ccc(-n2ncc3c(NCCCN4CCOCC4)ncnc32)cc1 | n | x | n
CN(C)c1oc(COc2ccc(F)cc2)nc1C#N | n | n | n
O=C(Nc1ccc2c(c1)OCO2)c1c(F)c(F)c(F)c(F)c1F | n | n | n
COc1cc(NC(=O)c2ccc3c(c2)OCO3)ccc1NC(=O)C(C)C | u | 7.11 | n
C=CCn1c(-c2c[nH]c3ccccc23)n[nH]c1=S | n | n | n
Cc1cnc(CNc2cc(-c3ccc4c(c3)OCO4)ncn2)cn1 | n[2.29 µM] | x | x
COc1ccc(NC(=O)N2CC3(CCNCC3)C2)cc1 | n[11.4 µM] | x | x
Cc1ccccc1N1C(=O)c2cc(S(N)(=O)=O)c(Cl)cc2N[C@H]1C | n | x | x
O=c1c(-c2ccc(F)cc2)nc2cncnc2n1Cc1ccc(F)cc1 | n[11.4 µM] | x | x
N[C@](CC1c2ccccc2Oc2ccccc21)(C(=O)O)[C@@H]1C[C@@H]1C(=O)O | n | x | x
Cc1cccc(-c2ccc(C=Nc3c(C)n(C)n(-c4ccccc4)c3=O)o2)c1 | n | x | n
CCCC(=O)Nc1cccc(NC(=O)c2ccc3c(c2)OCCO3)c1 | 15.8µM | x | n
COc1ccccc1OCc1nc(C#N)c(N2CCC(C(N)=O)CC2)o1 | n | n | n
O=C(NCCCNCCCNC(=O)c1ccccn1)c1ccccn1 | n | n | n
c1ccc2nc3c(nc2c1)[nH]c1ccccc13 | 15.8µM | 4.15 | n
C=CCNc1nc2c3ccccc3n(C(C)=O)c2s1 | 20µM | n | n
CCOC(=O)c1c(C)c(C(=O)Nc2ccc3c(c2)OCCO3)c(C)n1CC | n | n | n
